# Data from PubChem BioAssay (Tox21).
# Records with an inconclusive call do not appear. Active and inactive are the calls of the source. The call rests on the fitted dose curve; in most records, active means well fitted cell-killing curve with a large enough effect in the repeat runs; inconclusive means weak or mixed curves, or effect the other way; inactive means no such curve, though single readings can be large or run the other way.
# Assay: qHTS assay to identify small molecule agonists of the RXR signaling pathway - cell viability counter screen (AID 1159529); further: nearly all actives have a fitted effect of over 50% in size
# Conditions: RXR-alpha-bla HEK293T viability, CellTiter-Glo, 16 h; series mostly up to 76.8 µM; activity change, negative = cytotoxicity: at the top concentration
# Text: National Center for Advancing Translational Sciences [NCATS]
# NIH Chemical Genomics Center [NCGC]
# U.S. Environmental Protection Agency [EPA]
# National Institutes of Environmental Health Sciences [NIEHS]
# National Toxicology Program [NTP]
# U.S. Food and Drug Administration [FDA]
# The Retinoid X receptor (RXR), a nuclear hormone receptor expressed in liver, spleen, placenta, epidermis, central nervous system. These receptors are able to form homo and heterodimers with other nuclear receptors and due to this heterodimerizing ability, RXR functions as master regulators producing diverse physiological effects. Three subtypes of RXR exist; alpha, beta and gamma. Retinoid X receptor alpha (RXR-alpha) has potential roles in metabolic signaling pathways, skin alopecia, dermal cysts, cardiac development, insulin sensitization etc. Therefore screening environmental chemicals on RXR-alpha signaling can be used for the studies focused on such therapeutic applications. For quantification of RXR-alpha ligands signaling, GeneBLAzer RXR alpha-UAS-bla HEK 293T (Life Technologies, Carlsbad, CA) cells containing a beta-lactamase reporter-gene under control of Retinoid X receptor-alpha response element were used to screen Tox21 10K library. The cytotoxicity of the Tox21 compound library against the RXR-alpha HEK 293T cell line was tested in parallel by measuring cell viability using CellTiter-Glo assay (Promega Corporation, Madison, WI) in the same wells.
# Tox21 Assay Protocol Summary:
# RXR-alpha HEK 293T cells were dispensed at 2,000 cells/6 uL of assay medium containing 2% charcoal-stripped FBS using a Multidrop Combi (ThermoFisher Scientific, Waltham, MA) dispenser. The assay was performed in black wall/clear-bottom 1536-well plates (Greiner Bio-One North America Inc. Monroe, NC). Tetraoctyl ammonium bromide was used as a positive control in the cytotoxicity screen. After the assay plates were incubated at 37 C and 5% CO2 for 5 hr, 23 nL of compounds dissolved in DMSO, positive control or DMSO only were transferred to the assay plate by a Pintool station (Kalypsys, San Diego, CA). The assay plates were incubated at 37 C and 5% CO2 for 16 hr. One uL of LiveBLAzer B/G FRET substrate (Life Technologies) was added using a Flying Reagent Dispenser (FRD) (Aurora Discovery, San Diego, CA) and the plates were incubated at room temperature for 2 hr. Fluorescence intensity (405 nm excitation, 460/530 nm emission) was measured using an Envision plate reader (PerkinElmer, Shelton, CT). For cytotoxicity, 4 uL/well of CellTiter-Glo reagent was added into the assay plates using an FRD. After 30 min incubation at room temperature, the luminescence intensity was measured using a ViewLux plate reader (PerkinElmer).
# On the % scale 0 is the no-effect control and ±100 the full control effect; potency means the concentration at half of the fitted maximal effect.
Structure (SMILES),"activity change, negative = cytotoxicity",Potency
O=C(CC(=O)C(F)(F)F)c1ccccc1,-5.9% (inactive),
COc1ccc(S(=O)(=O)Nc2nnc(CC(C)C)s2)cc1,-3.69% [at 35.3 µM] (inactive),
CC(C)c1ccccc1,2.47% (inactive),
CC1(C)C(=O)N(Cl)C(=O)N1Br,-19% (inactive),
CC(=O)Nc1ccc(C)c(Cl)c1,-12.6% (inactive),
C=Cc1ccccc1,2.65% (inactive),
CC1=NN(c2cc(Cl)c(S(=O)(=O)O)cc2Cl)C(=O)C1N=Nc1ccc(S(=O)(=O)O)cc1 (stereo not given),11.2% (inactive),
CC(C)CC(=O)OCc1ccccc1,3.87% (inactive),
CC(C)(C)C1CCCCC1=O (stereo not given),1.91% (inactive),
CCCCNCCCC,9.32% (inactive),
COc1nc(C)nc(NC(=O)NS(=O)(=O)c2ccccc2OCCCl)n1,4.4% (inactive),
CC/C=C\CCOC(=O)CCCCC,-1.72% (inactive),
CC(C)=CCCC(C)CCOC=O (stereo not given),-15.4% (inactive),
CCC/C=C/CO,5.76% (inactive),
N#Cc1ccc(C(c2ccc(C#N)cc2)n2cncn2)cc1,1.79% [at 35.3 µM] (inactive),
CC(=O)N[C@@H](CC(C)C)C(=O)O,15% [at 35.3 µM] (inactive),
O=S(=O)(O)C(F)(F)F,4.95% (inactive),
OCCN(CCO)CCN(CCO)CCO,2.83% (inactive),
CCOC(=O)C1CC(=O)C(=C(O)C2CC2)C(=O)C1 (stereo not given),1.15% (inactive),
CCN[C@H]1CN(CCCOC)S(=O)(=O)c2sc(S(N)(=O)=O)cc21,10.5% [at 35.3 µM] (inactive),

Structure (SMILES),"activity change, negative = cytotoxicity",Potency
Cc1cn([C@@H]2O[C@H](CO)[C@@H](O)[C@@H]2F)c(=O)[nH]c1=O,9.72% [at 35.3 µM] (inactive),
CN1C(=O)CC(c2ccccc2)C1=O (stereo not given),11.4% [at 35.3 µM] (inactive),
FC(F)(F)C(F)(F)C(F)(F)C(F)(F)C(F)(F)C(F)(F)C(F)(F)C(F)(F)Br,-8.93% [at 35.3 µM] (inactive),
O=C(CCCl)NCc1ccccc1,-1.32% [at 35.3 µM] (inactive),
CC1=C2[C@H](/C=C(\C)C(=O)O)CC[C@@H](C)[C@H]2CC1,,45.3 µM (active)
O=C(O[C@@H](C(=O)O)[C@@H](OC(=O)c1ccccc1)C(=O)O)c1ccccc1,-1.65% (inactive),
CCCN(CCC)C(=O)C(CCC(=O)O)NC(=O)c1ccccc1 (stereo not given),8.23% [at 35.3 µM] (inactive),
CCOc1ccc(NS(=O)(=O)c2ccc(N)cc2)nn1,8.05% [at 35.3 µM] (inactive),
CC(C)NCC(O)COc1ccc(CCOCC2CC2)cc1 (stereo not given),-14.7% [at 35.3 µM] (inactive),
O=C(C(Cl)Cl)N1CCOC12CCCCC2,0.124% (inactive),
O=C1Nc2ccc([N+](=O)[O-])cc2C1=O,-5.63% (inactive),
C[C@]12CCC(=O)C=C1CC[C@@H]1[C@@H]2CC[C@@]2(C)[C@H]1CC[C@]2(O)C(=O)CO,-16.1% [at 35.3 µM] (inactive),
CC(C)S,6.3% (inactive),
CCC(=O)Nc1ccc(O)cc1,9.12% [at 35.3 µM] (inactive),
C[C@@H]1CN(c2c(F)c(N)c3c(=O)c(C(=O)O)cn(C4CC4)c3c2F)C[C@H](C)N1,8.39% [at 15.8 µM] (inactive),
CC(C)Nc1nc(N)nc(Cl)n1,-1.12% (inactive),
CCCCCOc1ccc(C2SC(=O)NC2=O)cc1OCC (stereo not given),-15.4% [at 35.3 µM] (inactive),
CCC(=O)O[C@]1(C(=O)SCF)[C@H](C)C[C@H]2[C@@H]3C[C@H](F)C4=CC(=O)C=C[C@]4(C)[C@@]3(F)[C@@H](O)C[C@@]21C,-13% [at 35.3 µM] (inactive),
O=C1C=CC(=O)O1,5.63% (inactive),
CCCc1c2oc(C(=O)O)cc(=O)c2cc2c(=O)cc(C(=O)O)n(CC)c12,10.7% [at 35.3 µM] (inactive),
